Experimental data from PubChem BioAssay (Tox21).
Inconclusive results are not listed. Active and inactive are the calls of the source. Calls come from the whole dose curve; as a rule, active = well fitted curve in the direction sought with a large enough effect in the repeat runs; inconclusive = weak or mixed curves; inactive = no such curve, though single readings can be large; an effect the other way counts as inactive or inconclusive.

Tests used:
[1] = molecular target: Cytochrome P450 2D6 (Homo sapiens) (UniProt P10635); experiment: Cytochrome P450 Family 2 Subfamily D Member 6 (CYP2D6) small molecule antagonists: luciferase reporter qHTS assay (AID 1671196); note: nearly all actives have a fitted effect of over 50% in size; note: potency is the fitted concentration of half-maximal effect; for activity change, negative = inhibition: series mostly up to about 120 µM
Procedure, shortened: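 Each well received CYP2D6 with its proluciferin substrate and chemical, sat 10 min, then got NADPH regeneration solution for 1 h at room temperature. Luminescence in RLU served as the activity measure.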

[2] = molecular target: Cytochrome P450 2C19 (Homo sapiens) (UniProt P33261); experiment: Cytochrome P450 Family 2 Subfamily C Member 19 (CYP2C19) small molecule antagonists: luciferase reporter qHTS assay (AID 1671197); note: nearly all actives have a fitted effect of over 65% in size; note: potency is the fitted concentration of half-maximal effect; for activity change, negative = inhibition: series mostly up to about 120 µM
Procedure, shortened: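 Quantitative high-throughput screen of the Tox21 library using CYP2C19 with proluciferin substrate. Reaction: NADPH regeneration, 37C, 1 h, after 10 min compound preincubation at room temperature. Readout: luminescence.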

[3] = molecular target: Cytochrome P450 2C9 (Homo sapiens) (UniProt P11712); experiment: Cytochrome P450 Family 2 Subfamily C Member 9 (CYP2C9) small molecule antagonists: luciferase reporter qHTS assay (AID 1671198); note: nearly all actives have a fitted effect of over 50% in size; note: potency is the fitted concentration of half-maximal effect; for activity change, negative = inhibition: series mostly up to about 120 µM
Procedure, shortened: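 Enzyme-substrate mix preincubated with compound 10 min at room temperature; reaction started with NADPH regeneration solution, 1 h 37C. Luminescent luciferin product read after 20 min detection reagent.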

[4] = molecular target: Voltage-gated inwardly rectifying potassium channel KCNH2 (Homo sapiens) (UniProt Q12809); experiment: Human Ether-a-go-go-Related Gene (hERG) channel small molecule antagonists: fluorescence cell-based qHTS assay (AID 1671200); note: series mostly up to about 77 µM; nearly all actives have a fitted effect of over 50% in size
Procedure, shortened: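 Thallium flux as potassium surrogate: FluxOR II dye loaded 1 h at room temperature into hERG-expressing U2OS cells, then stimulus buffer added after 10 min. Kinetic 480 nm excitation/540 nm emission read, 2 min.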

[5] = molecular target: Cytochrome P450 3A4 (Homo sapiens) (UniProt P08684); experiment: Cytochrome P450 Family 3 Subfamily A Member 4 (CYP3A4) small molecule antagonists: luciferase reporter qHTS assay (AID 1671201); note: nearly all actives have a fitted effect of over 50% in size; note: potency is the fitted concentration of half-maximal effect; for activity change, negative = inhibition: series mostly up to about 120 µM
Procedure, shortened: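 Recombinant human CYP3A4 converts a proluciferin substrate to luciferin over 1 h at room temperature after NADPH regeneration solution is added (compound preincubated 10 min); detection reagent stops reaction, luminescence read 20 min later as relative units.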

[6] = molecular target: Cytochrome P450 1A2 (Homo sapiens) (UniProt P05177); experiment: Cytochrome P450 Family 1 Subfamily A Member 2 (CYP1A2) small molecule antagonists: luciferase reporter qHTS assay (AID 1671199); note: nearly all actives have a fitted effect of over 50% in size; note: potency is the fitted concentration of half-maximal effect; for activity change, negative = inhibition: series mostly up to about 120 µM
Procedure, shortened: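 Enzymatic CYP1A2 assay, human, luminescent: 10 min compound–enzyme–substrate preincubation, 1 h NADPH-dependent turnover, 20 min detection step, room temperature throughout. Reduced light indicates lower CYP1A2 activity.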
% is set by controls: 0 for no effect and ±100 for the full control effect.

Voltage-gated inwardly rectifying potassium channel KCNH2 (Homo sapiens), sequence (Q12809 whole entry, looked up): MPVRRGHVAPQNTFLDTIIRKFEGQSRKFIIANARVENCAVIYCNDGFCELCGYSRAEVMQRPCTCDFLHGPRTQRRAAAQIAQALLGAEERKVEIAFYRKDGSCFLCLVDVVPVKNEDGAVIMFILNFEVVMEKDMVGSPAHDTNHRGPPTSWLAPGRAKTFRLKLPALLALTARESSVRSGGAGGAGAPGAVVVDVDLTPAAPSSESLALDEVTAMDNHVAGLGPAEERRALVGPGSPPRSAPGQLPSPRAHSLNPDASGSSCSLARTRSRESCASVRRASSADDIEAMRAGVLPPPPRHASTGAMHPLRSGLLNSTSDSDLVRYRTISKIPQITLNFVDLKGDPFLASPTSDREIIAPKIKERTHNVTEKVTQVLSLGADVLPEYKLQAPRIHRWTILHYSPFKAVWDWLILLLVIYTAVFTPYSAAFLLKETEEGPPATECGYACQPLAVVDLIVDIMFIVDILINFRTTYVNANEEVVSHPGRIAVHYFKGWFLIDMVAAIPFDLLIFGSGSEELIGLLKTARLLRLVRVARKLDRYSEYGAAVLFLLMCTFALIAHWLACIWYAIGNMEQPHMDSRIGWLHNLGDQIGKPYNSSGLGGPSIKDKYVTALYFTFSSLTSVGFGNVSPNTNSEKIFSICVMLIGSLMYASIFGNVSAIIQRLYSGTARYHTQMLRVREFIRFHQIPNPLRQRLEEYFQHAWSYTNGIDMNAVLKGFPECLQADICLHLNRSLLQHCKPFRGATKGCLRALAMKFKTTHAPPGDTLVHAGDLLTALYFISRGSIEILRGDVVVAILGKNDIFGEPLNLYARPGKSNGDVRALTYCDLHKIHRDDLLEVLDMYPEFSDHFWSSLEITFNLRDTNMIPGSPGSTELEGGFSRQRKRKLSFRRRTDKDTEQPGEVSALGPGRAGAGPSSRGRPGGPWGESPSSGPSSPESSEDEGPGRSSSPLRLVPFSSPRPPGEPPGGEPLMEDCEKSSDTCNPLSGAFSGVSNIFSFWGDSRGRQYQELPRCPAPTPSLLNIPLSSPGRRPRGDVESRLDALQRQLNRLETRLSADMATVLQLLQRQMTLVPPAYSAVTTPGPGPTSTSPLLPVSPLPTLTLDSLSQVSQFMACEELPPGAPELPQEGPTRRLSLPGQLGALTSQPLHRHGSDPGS
Cytochrome P450 1A2 (Homo sapiens), sequence (P05177 whole entry, looked up): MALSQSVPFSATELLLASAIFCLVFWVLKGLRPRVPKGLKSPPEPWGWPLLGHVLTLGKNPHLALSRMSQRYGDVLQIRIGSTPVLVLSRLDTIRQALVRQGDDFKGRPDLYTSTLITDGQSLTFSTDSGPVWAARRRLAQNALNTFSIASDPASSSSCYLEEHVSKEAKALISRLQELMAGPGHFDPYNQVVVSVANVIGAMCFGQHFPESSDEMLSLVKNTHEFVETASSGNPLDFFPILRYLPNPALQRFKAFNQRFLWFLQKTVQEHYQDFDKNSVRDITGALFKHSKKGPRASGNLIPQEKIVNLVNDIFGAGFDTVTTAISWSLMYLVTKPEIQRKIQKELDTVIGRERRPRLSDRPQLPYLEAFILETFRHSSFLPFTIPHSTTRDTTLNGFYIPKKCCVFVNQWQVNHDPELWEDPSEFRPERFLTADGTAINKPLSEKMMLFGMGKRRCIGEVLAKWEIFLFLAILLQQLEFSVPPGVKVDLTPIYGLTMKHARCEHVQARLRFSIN
Cytochrome P450 2C9 (Homo sapiens), sequence (P11712 whole entry, looked up): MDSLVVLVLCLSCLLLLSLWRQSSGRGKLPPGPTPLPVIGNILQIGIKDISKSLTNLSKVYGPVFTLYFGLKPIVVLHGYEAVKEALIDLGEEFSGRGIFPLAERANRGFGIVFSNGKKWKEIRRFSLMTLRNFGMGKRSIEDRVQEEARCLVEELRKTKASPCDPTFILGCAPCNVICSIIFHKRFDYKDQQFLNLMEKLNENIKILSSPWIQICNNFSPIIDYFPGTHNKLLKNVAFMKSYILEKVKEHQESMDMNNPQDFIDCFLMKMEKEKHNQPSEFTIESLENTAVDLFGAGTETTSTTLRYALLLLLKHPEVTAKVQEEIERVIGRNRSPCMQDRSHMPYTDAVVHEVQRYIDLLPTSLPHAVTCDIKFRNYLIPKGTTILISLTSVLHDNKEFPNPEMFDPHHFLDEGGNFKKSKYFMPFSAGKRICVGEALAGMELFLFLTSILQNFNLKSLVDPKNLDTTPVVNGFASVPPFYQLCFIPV
Cytochrome P450 2D6 (Homo sapiens), sequence (P10635 whole entry, looked up): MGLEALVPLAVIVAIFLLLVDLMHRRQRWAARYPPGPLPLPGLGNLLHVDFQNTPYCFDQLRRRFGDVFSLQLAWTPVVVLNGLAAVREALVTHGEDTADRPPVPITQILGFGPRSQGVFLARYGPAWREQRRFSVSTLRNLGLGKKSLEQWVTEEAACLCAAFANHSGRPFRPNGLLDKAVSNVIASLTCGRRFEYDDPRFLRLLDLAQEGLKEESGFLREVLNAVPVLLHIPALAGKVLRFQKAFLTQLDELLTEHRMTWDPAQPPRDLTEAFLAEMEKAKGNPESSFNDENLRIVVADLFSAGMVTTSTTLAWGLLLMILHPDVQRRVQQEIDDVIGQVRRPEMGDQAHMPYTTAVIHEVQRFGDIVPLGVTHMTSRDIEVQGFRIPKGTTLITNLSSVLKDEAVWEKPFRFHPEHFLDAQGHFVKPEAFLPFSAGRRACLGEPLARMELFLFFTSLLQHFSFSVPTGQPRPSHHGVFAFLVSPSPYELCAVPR
Cytochrome P450 2C19 (Homo sapiens), sequence (P33261 whole entry, looked up): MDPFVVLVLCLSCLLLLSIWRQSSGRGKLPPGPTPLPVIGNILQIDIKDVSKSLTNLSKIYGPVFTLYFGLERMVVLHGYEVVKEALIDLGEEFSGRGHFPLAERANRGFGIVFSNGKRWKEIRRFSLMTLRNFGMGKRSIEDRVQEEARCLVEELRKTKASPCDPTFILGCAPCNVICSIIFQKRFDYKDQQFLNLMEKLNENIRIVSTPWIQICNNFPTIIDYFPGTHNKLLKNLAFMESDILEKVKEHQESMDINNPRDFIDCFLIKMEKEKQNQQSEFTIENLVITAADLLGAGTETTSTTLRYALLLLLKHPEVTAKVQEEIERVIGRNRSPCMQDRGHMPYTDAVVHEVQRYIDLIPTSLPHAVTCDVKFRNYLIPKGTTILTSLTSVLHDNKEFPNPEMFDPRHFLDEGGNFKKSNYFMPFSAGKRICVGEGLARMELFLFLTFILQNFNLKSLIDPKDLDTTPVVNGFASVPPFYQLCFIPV
Cytochrome P450 3A4 (Homo sapiens), sequence (P08684 whole entry, looked up): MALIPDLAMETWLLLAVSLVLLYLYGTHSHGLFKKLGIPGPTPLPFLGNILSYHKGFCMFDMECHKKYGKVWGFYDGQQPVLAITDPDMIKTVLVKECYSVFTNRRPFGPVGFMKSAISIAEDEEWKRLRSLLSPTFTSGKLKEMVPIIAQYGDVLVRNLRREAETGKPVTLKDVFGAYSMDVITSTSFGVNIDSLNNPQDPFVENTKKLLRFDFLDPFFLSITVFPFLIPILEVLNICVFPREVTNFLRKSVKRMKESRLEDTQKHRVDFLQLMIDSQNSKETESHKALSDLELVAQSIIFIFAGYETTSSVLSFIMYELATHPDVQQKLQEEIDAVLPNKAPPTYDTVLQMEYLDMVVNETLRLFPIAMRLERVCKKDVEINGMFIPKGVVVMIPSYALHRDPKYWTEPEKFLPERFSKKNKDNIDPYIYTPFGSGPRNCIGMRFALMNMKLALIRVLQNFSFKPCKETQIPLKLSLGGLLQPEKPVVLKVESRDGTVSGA

CC(=O)c1c(C)cc(C(C)(C)C)cc1C
active: Potency [2] 71 µM
inactive: Potency [1] | Potency [3] | Potency [4] | Potency [5]

COC(=O)/C=C(\C)CCC=C(C)C
active: Potency [2] 25.2 µM | Potency [3] 39.9 µM | Potency [5] 31.7 µM
inactive: Potency [1] | Potency [4]

CCCCN(CCCC)CCCCCCN(CCCC)CCCC
active: Potency [1] 5.03 µM
inactive: Potency [2] | Potency [6] | Potency [4] | Potency [5]

CNC(C)=O
inactive: Potency [1] | Potency [2] | Potency [3] | Potency [4] | Potency [5]

NC[C@H]1O[C@H](O[C@H]2[C@H](O)[C@@H](O[C@H]3O[C@H](CO)[C@@H](O)[C@H](N)[C@H]3O)[C@H](N)C[C@@H]2N)[C@H](N)[C@@H](O)[C@@H]1O
inactive: activity change, negative = inhibition [1] 0.727% [at 23.6 µM] | activity change, negative = inhibition [2] 39.5% [at 23.6 µM] | activity change, negative = inhibition [3] 16.5% [at 23.6 µM] | activity change, negative = inhibition [4] 1.37% [at 15.8 µM] | activity change, negative = inhibition [5] 6.04% [at 23.6 µM]

CCCCNCC
inactive: Potency [1] | Potency [4] | Potency [5]
active: Potency [2] 27.2 µM | Potency [6] 19.3 µM

O=C(O)/C=C(\CC(=O)O)C(=O)O
inactive: Potency [1] | Potency [2] | Potency [3] | Potency [4] | Potency [5]

Cc1ccc(OC(=O)CC(C)C)cc1
inactive: Potency [1] | Potency [2] | Potency [3] | Potency [4] | Potency [5]

COc1ccccc1N1CCN(CC(O)COc2cc(OC)c(OC)c(OC)c2)CC1 (configuration not stated)
inactive: Potency [1] | Potency [2] | Potency [4] | Potency [5]

C/C=C(\C)C(=O)OC/C=C(\C)CCC=C(C)C
inactive: Potency [1] | Potency [2] | Potency [4] | Potency [5]

CCO[Si](CC(C)C)(OCC)OCC
active: Potency [1] 44.8 µM | Potency [2] 35.6 µM | Potency [3] 39.9 µM | Potency [5] 31.7 µM
inactive: Potency [4]

COc1cc(C(=O)NC2CCCNC2)cc(OC)c1OC (configuration not stated)
active: Potency [6] 15.5 µM
inactive: Potency [1] | Potency [2] | Potency [4] | Potency [5]

C=CCON/C(CCC)=C1\C(=O)CC(C)(C)C(C(=O)OC)=C1O
inactive: Potency [1] | Potency [4]
active: Potency [2] 78.7 µM | Potency [3] 35.2 µM | Potency [5] 35.2 µM

Nc1nc(Cl)cc(Cl)n1
inactive: Potency [1] | Potency [2] | Potency [3] | Potency [4] | Potency [5]

O=C(O)Cc1c(Cl)ccc(Cl)c1Cl
inactive: Potency [1] | Potency [4]
active: Potency [2] 15.9 µM | Potency [6] 25.2 µM | Potency [5] 12.6 µM

BrCCOc1ccccc1
inactive: Potency [3] | Potency [4] | Potency [5]
active: Potency [1] 56.6 µM | Potency [2] 89.6 µM

CC(C)=CCC/C(C)=C\C#N
inactive: Potency [1] | Potency [3] | Potency [4] | Potency [5]
active: Potency [2] 39.9 µM

CC(C)(C)OC=O
inactive: Potency [1] | Potency [2] | Potency [3] | Potency [4] | Potency [5]

CCCCc1ccc(Cl)cc1
inactive: Potency [1] | Potency [2] | Potency [3] | Potency [4] | Potency [5]

Clc1ccc2c(c1)Nc1ccccc1S2
inactive: Potency [1] | Potency [4] | Potency [5]
active: Potency [2] 3.89 µM | Potency [6] 0.347 µM

CCCCN1C(=O)c2ccccc2C1=O
active: Potency [2] 20.7 µM | Potency [6] 2.61 µM
inactive: Potency [1] | Potency [4] | Potency [5]

CC12CCCC=C1C(=O)OC2=O (configuration not stated)
inactive: Potency [1] | Potency [2] | Potency [4] | Potency [5]

Cc1cc(N)no1
inactive: Potency [2] | Potency [3] | Potency [4] | Potency [5]
active: Potency [1] 65.6 µM

O=Cc1ccccc1S(=O)(=O)O
inactive: Potency [1] | Potency [2] | Potency [6] | Potency [4] | Potency [5]

CC/C=C/CCCCCCCCCCOC(C)=O
inactive: Potency [1] | Potency [2] | Potency [3] | Potency [4] | Potency [5]

CCN(CC)CC
active: Potency [1] 23.6 µM | Potency [2] 59.4 µM
inactive: Potency [6] | Potency [4] | Potency [5]

CCCCCC(=O)CC
inactive: Potency [1] | Potency [2] | Potency [6] | Potency [4] | Potency [5]

Cc1ccc2ccccc2n1
inactive: Potency [1] | Potency [2] | Potency [3] | Potency [4] | Potency [5]

O=C1c2ccccc2C(=O)N1CO
inactive: Potency [1] | Potency [2] | Potency [3] | Potency [4] | Potency [5]
